Experimental data: the supplement of paper PMC6555819

Tests used:
Assay in all cases: PBM binding z-score (relative to random genomic background probes); higher = stronger binding; sequences stand for … in GC…GCGATTGACAGCGTAGAATGAAGG
[1] = tested on: FXR:RXRa (NR concentration 270 nM, RXRa partner concentration 90 nM)
Method in brief: (§1)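 Binding buffer was PBS pH 7.4 with 2% milk, 0.02% Triton X-100, 1 mM DTT, 0.2 mg/mL BSA and 0.4 mg/ml salmon testes DNA. In it, ligand-free nuclear receptor dimers were incubated 1 h on custom Agilent 4×180K protein-binding microarrays carrying double-stranded probes. Antibodies against each partner (one per run) detected binding, and z-scores were calculated against random background probes after regression normalization of scanned fluorescence.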

[2] = tested on: LXRa:RXRa (NR concentration 270 nM, RXRa partner concentration 90 nM)
Method in brief: as §1

[3] = tested on: LXRa homodimer (NR concentration 270 nM)
Method in brief: as §1

[4] = tested on: LXRb:RXRa (NR concentration 270 nM, RXRa partner concentration 90 nM)
Method in brief: as §1

[5] = tested on: LXRb homodimer (NR concentration 270 nM)
Method in brief: as §1

[6] = tested on: PPARa:RXRa (NR concentration 270 nM, RXRa partner concentration 90 nM)
Method in brief: as §1

[7] = tested on: PPARg:RXRa (NR concentration 180 nM, RXRa partner concentration 90 nM)
Method in brief: as §1

[8] = tested on: PPARg:RXRa 270nM:90nM, anti-RXR (NR concentration 270 nM, RXRa partner concentration 90 nM)
Method in brief: as §1

[9] = tested on: PPARg:RXRa 30nM:10nM, anti-RXR (NR concentration 30 nM, RXRa partner concentration 10 nM)
Method in brief: as §1

[10] = tested on: PPARg:RXRa 90nM:30nM, anti-RXR (NR concentration 90 nM, RXRa partner concentration 30 nM)
Method in brief: as §1

Sequence | PBM binding z-score [1] | PBM binding z-score [2] | PBM binding z-score [3] | PBM binding z-score [4] | PBM binding z-score [5] | PBM binding z-score [6] | PBM binding z-score [7] | PBM binding z-score [8] | PBM binding z-score [9] | PBM binding z-score [10]
TAGCCTAGGTCACTGGGCCAGTATAGTACGCATC | 3.22 | 2.31 | -0.331 | 1.92 | -0.779 | 4 | 5.05 | 4.62 | 1.68 | 3.41
AATACAGGGTCATCGTAGGCCAGTGTACGCACAG | 6.9 | 6.17 | 2.35 | 4.64 | 1.16 | 5.62 | 6.48 | 5.88 | 3.01 | 4.66
TCTAGTTGGTCACGGAGGTCACACACGACGGGTA | 3.14 | 3.39 | 2.59 | 3.33 | 0.773 | 4.01 | 3.79 | 4.11 | 3.73 | 3.75
GATATAGGGTCAAGGCCAGAGTACGCGTATTGAT | 7.01 | 4.58 | 0.271 | 3.91 | 0.188 | 5.82 | 6.29 | 6.2 | 3.04 | 5.65
TTGCCAAGGTGAAGGTCGTTGATCCCTCTGTAGA | 2.38 | 1.79 | -0.705 | 1.45 | -1.15 | 2.12 | 0.85 | 2.06 | 0.251 | 1.41
GCGACTGGAGCATCAGCAGGTTACCATAACTTAA | -0.588 | -0.33 | -0.742 | -0.376 | -1.27 | 0.165 | 0.329 | -0.223 | -0.632 | -0.253
GCACCAAGGTGAATAGGTCGTTGATGAGTAGGCG | 0.712 | 0.592 | -0.472 | 0.429 | -0.835 | 2.37 | 1.17 | 1.62 | 0.404 | 0.742
CGTCAAAGTACAACTAAGGTAACGTAAAGCACGC | 0.707 | 0.122 | 0.142 | 0.219 | 0.198 | 0.548 | 0.918 | 0.504 | 0.132 | 0.467
TGAATGAGGTGATAAGATCAGGGAACGTTGCAAA | 0.365 | -0.0507 | -0.391 | -0.155 | -0.466 | 1.08 | 0.727 | 1.24 | 0.758 | 0.92
CCAGCCAGGTGAAAGGTAACTCAGTCTGGTACGC | 0.269 | 0.156 | -0.445 | 0.354 | -1.15 | 3.65 | 6.97 | 6.34 | 5.76 | 7.61
CCTAGCAGGCCAATTTGGGTCACTCAAGGCTTGA | 1.3 | 1.3 | -0.0886 | 1.16 | -1.16 | 2.37 | 0.558 | 0.917 | -0.434 | 0.671
TCATATAGGTAAACGCTAGGTGAAAGTCCGATCT | 1.11 | 0.968 | 0.15 | 0.833 | -0.0724 | 1.7 | 1.29 | 2.43 | 3.95 | 3.34
TCTTGTAGATAAGCAGGTTAAGAAAGCTGGCCAA | 0.562 | 0.358 | -0.156 | -0.00905 | -0.669 | 0.533 | -0.481 | 1.19 | 2.41 | 1.65
TCTTGTAGATCAACAGGAGGTTCAGAAAGATCGA | 0.027 | -0.0973 | -0.476 | -0.000896 | -0.414 | 0.453 | -0.062 | 1.25 | 2.65 | 2.18
ATGTCTAGGTAAAGATAGTTCAGTGAATGCAAAT | 0.0456 | 4.09 | 0.552 | 0.617 | 0.0209 | 0.376 | 0.701 | 0.217 | 0.312 | 0.184
TCGAGTAGGTTACCACTGGGGCATTCAGCTTTCT | -0.222 | 0.889 | -0.872 | 0.314 | -0.76 | 1.04 | 0.354 | 1.12 | 0.971 | 0.965
TCTATTAGATGAAGGGCAACCGACGAGTCCGTTT | 0.734 | 0.81 | -0.159 | 0.733 | 0.205 | 0.841 | 0.575 | 2.01 | 3.7 | 2.93
GCGATTGGGGCAAAGCAGGTTACCATAAGGTTGG | 0.351 | 0.0851 | -0.253 | 0.678 | -0.273 | 1.11 | 0.77 | 0.405 | -0.0974 | 0.132
TCTGCTAGGTCAACGAGGGTCAGCTAATCTGCTA | 4.68 | 4.83 | 0.398 | 3.04 | 0.26 | 4.27 | 3.36 | 3.79 | 2.12 | 3.02
TCTTGTAGATCAATAGTGGTTAAGAAAGTGCGCT | 0.499 | 0.37 | -0.000472 | 0.00968 | 0.297 | 0.451 | -0.385 | 1.4 | 2.83 | 2.06
AGAAAGAGGTTATACGTAGATCAGGGAAGAAAGT | 3.01 | 2.51 | 0.203 | 2.19 | 0.538 | 3.37 | 1.84 | 1.7 | 0.807 | 1.23
ATGTGTAGGTTAGCTGGGGTCATTCAGACTAGGC | 4.6 | 5.92 | 2.89 | 4.92 | 2.24 | 4.77 | 2.38 | 3.24 | 1.16 | 2.54
ACAAACAGGTGAGTGAAGGTAACTCAGCTGGACG | 0.326 | -0.0872 | -0.278 | -0.542 | -0.3 | 0.367 | 0.682 | 0.103 | 0.0977 | 0.229
CCTAGTTGGTCAAGAGGTCACACACCGGATATGA | 5.19 | 5.02 | 3.61 | 4.58 | 0.768 | 5.71 | 5.69 | 5.36 | 3.16 | 4.81
TAGCCTAGATCATTCAGGGGCCAGTATAGAAAGC | -0.33 | -0.505 | -0.351 | -0.00287 | -0.168 | 0.0623 | 0.276 | 0.125 | -0.256 | -0.407
